The values below come from PubChem BioAssay (Tox21).

Records with an inconclusive call do not appear. A structure can be active in one record and inactive in another. Calls of active or inactive are those of the source. Unless noted, calls follow the shape of the dose curve; as a rule, active = well fitted curve in the direction sought with a large enough effect in the repeat runs; inconclusive = weak or mixed curves; inactive = no such curve, though single readings can be large; an effect the other way counts as inactive or inconclusive.

The nature of assay [1]: A CellTox Green Cytotoxicity Assay to monitor cytotoxicity in HepG2 cells - 32 hour (AID 1224883). Also: nearly all actives have a fitted effect of over 50% in size. Also: potency is read from the fitted curve at half-maximal effect. The gist of the method:
(§1)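 Fluorescent DNA-binding dye, 600 HepG2 cells/well, 5 h preincubation then compound in DMSO; same plates read at 0–40 h, 37 C.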

Assay [2] in a line: qHTS RealTime-Glo MT Cell Viability Assay in HEK293 cells - 24 hour (AID 1224886). Also: nearly all actives have a fitted effect of over 50% in size. Also: potency is read from the fitted curve at half-maximal effect. As to activity change, negative = cytotoxicity: top concentration of the series differs between compounds. The gist of the method: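 Reads taken at 0, 8, 16, 24, 32 and 40 h from the same wells. HEK293 cells (600/well) carried RealTime-Glo reagents from seeding, with compound added after a 5 h settle at 37 C.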
A short description of assay [3]: A CellTox Green Cytotoxicity Assay to monitor cytotoxicity in HEK293 cells - 16 hour (AID 1224888). Also: nearly all actives have a fitted effect of over 35% in size. Also: potency is read from the fitted curve at half-maximal effect. The gist of the method: (§2)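 Homogeneous no-lysis format: HEK293 cell suspension mixed with CellTox Green reagent, seeded, incubated 5 h at 37 C/5% CO2, then dosed by pintool with compound in DMSO.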
The nature of assay [4]: qHTS RealTime-Glo MT Cell Viability Assay in HepG2 cells - 0 hour (AID 1224889). Also: nearly all actives have a fitted effect of over 50% in size. The essentials:
(§3)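 HepG2 suspension premixed with RealTime-Glo reagents is plated at 600 cells per well and left 5 h at 37 C/5% CO2. Compounds in DMSO then go in, and bioluminescence reflecting viable cell number is recorded over 40 h.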

Assay [5] can be described thus: qHTS assay to identify small molecule antagonists of the estrogen receptor alpha (ER-alpha) signaling pathway using the BG1 cell line in the presence of 0.1 nM 17-beta-estradiol - cell viability counter screen (AID 1259241). Also: nearly all actives have a fitted effect of over 40% in size. The essentials:
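Cells were plated and left 24 hr, compounds in DMSO were pinned in, 17beta-estradiol was added to 0.1 nM final, and after 22 hr CellTiter-Fluor reagent was added for 30 min before fluorescence was read.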

The target of assay [6] is Estrogen receptor (Homo sapiens) (UniProt P03372). The assay is described as follows: qHTS assay to identify small molecule antagonists of the estrogen receptor alpha (ER-alpha) signaling pathway using the BG1 cell line in the presence of 0.1 nM 17-beta-estradiol (AID 1259244). Also: nearly all actives have a fitted effect of over 50% in size. The essentials:
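Seeding of stripped-serum-adapted VM7Luc4E2 cells, 24 h attachment, compound transfer, then 0.1 nM final 17beta-estradiol; after 22 h incubation, ONE-Glo reagent and luminescence reading.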
(Quantitative high-throughput screening tests each substance at several concentrations.)

Assay [7] can be described thus: qHTS assay to identify small molecule HDAC inhibitors (AID 1259364).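 Also: wild-type HCT-116 cells with endogenous class I/II HDAC activity; top concentration of the series differs between compounds; nearly all actives have a fitted effect of over 45% in size.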 The essentials:
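After a 2 hr compound incubation (37C, 5% CO2), HCT-116 cells seeded at 1,500/well the day before received HDAC-Glo reagent; signal read as luminescence after 30 min at room temperature.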

The nature of assay [8]: qHTS assay to identify small molecule HDAC inhibitors - cell viability counter screen (AID 1259365). The gist of the method: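 Counter screen in wild-type HCT-116 cells: compounds dissolved in DMSO are pin-transferred onto overnight-plated cells and left 2hr at 37C. ATP-based CellTiter-Glo luminescence then measures viable cells.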
Assay [9] is described as follows: qHTS assay to identify small molecule agonists of the sonic hedgehog signaling (Shh) pathway (AID 1259368; calls by dose curve;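 also: NIH/3T3-derived 3T3Gli1-Luc cells carrying a stable Gli1-driven firefly luciferase reporter; series mostly up to about 92 µM; nearly all actives have a fitted effect of over 15% in size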). The gist of the method:
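Stable NIH/3T3 Gli1-Luc reporter clone; 24 hr cpd exposure after a 4 hr settling period; luminescence endpoint.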

The nature of assay [10]: qHTS assay to identify small molecule antagonists of the sonic hedgehog signaling (Shh) pathway (AID 1259369; calls by dose curve; also: nearly all actives have a fitted effect of over 45% in size; also: potency is read from the fitted curve at half-maximal effect). The gist of the method: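 Gli1 transcriptional reporter (firefly Luc) in NIH/3T3 background, conditioned-medium activated. 24hr exposure, luminescence endpoint.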
Assay [11] can be described thus: A CellTox Green Cytotoxicity Assay to monitor cytotoxicity in HEK293 cells - 8 hour (AID 1224884). Also: nearly all actives have a fitted effect of over 35% in size. The essentials: as §2
The nature of assay [12]: A CellTox Green Cytotoxicity Assay to monitor cytotoxicity in HepG2 cells - 8 hour (AID 1224890). Also: nearly all actives have a fitted effect of over 45% in size. The gist of the method:
as §1

Assay [13] in a line: qHTS assay to identify small molecule antagonists of the androgen receptor (AR) signaling pathway using the MDA cell line in the presence of 0.5 nM R1881 - cell viability counter screen (AID 1259242). Also: nearly all actives have a fitted effect of over 45% in size. The gist of the method:
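Human breast carcinoma MDA-kb2 cells, cultured without CO2, receive compounds alongside 0.5 nM (final) R1881 agonist. After 16 hr at 37C, viability is taken as live-cell protease signal.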

The nature of assay [14]: qHTS assay to identify small molecule phospholipidosis (PLD) inducers (AID 1259344; active = well fitted curve in the direction sought with a large enough effect; an effect the other way counts as inactive or inconclusive; also: potency is read from the fitted curve at half-maximal effect). The gist of the method:
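Accumulated phospholipid, stained red by LipidTOX during 24 h compound treatment of HepG2 cells at 37 C, is quantified from images as pit number and intensity, normalised per cell using Hoechst-stained nuclei.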

Assay [15] can be described thus: qHTS assay to identify small molecule agonists of the sonic hedgehog signaling (Shh) pathway - cell viability counter screen (AID 1259366). Also: nearly all actives have a fitted effect of over 50% in size. Also: potency is read from the fitted curve at half-maximal effect. The gist of the method: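 Cells are plated at 2,000 per well and left 4hr at 37C, 5% CO2 before compound addition. After 23hr of treatment, CellTiter-Fluor reagent is added for 1hr at 37C and fluorescence is measured.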
A short description of assay [16]: qHTS RealTime-Glo MT Cell Viability Assay in HEK293 cells - 8 hour (AID 1224887). The essentials:
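Measured as luminescence from the same continuously cultured HEK293 wells at successive time points (0, 8, 16, 24, 32, 40 h) after compound addition. Reagent present from seeding; dosing at 5 h; incubation 37 C.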

Assay [17] in a line: qHTS assay to identify small molecule antagonists of the sonic hedgehog signaling (Shh) pathway - cell viability counter screen (AID 1259367). Also: nearly all actives have a fitted effect of over 55% in size. Also: potency is read from the fitted curve at half-maximal effect. The essentials: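 CellTiter-Fluor signal in conditioned medium-stimulated 3T3 Gli1-Luc cells, 23 hr compound exposure, 37C.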
Assay [18] is described as follows: qHTS RealTime-Glo MT Cell Viability Assay in HepG2 cells - 16 hour (AID 1224885). Also: nearly all actives have a fitted effect of over 50% in size. The gist of the method:
as §3
% is scaled to controls: 0 for no effect and ±100 for the full control effect.

Sequence of Estrogen receptor (Homo sapiens) (P03372 whole entry, looked up): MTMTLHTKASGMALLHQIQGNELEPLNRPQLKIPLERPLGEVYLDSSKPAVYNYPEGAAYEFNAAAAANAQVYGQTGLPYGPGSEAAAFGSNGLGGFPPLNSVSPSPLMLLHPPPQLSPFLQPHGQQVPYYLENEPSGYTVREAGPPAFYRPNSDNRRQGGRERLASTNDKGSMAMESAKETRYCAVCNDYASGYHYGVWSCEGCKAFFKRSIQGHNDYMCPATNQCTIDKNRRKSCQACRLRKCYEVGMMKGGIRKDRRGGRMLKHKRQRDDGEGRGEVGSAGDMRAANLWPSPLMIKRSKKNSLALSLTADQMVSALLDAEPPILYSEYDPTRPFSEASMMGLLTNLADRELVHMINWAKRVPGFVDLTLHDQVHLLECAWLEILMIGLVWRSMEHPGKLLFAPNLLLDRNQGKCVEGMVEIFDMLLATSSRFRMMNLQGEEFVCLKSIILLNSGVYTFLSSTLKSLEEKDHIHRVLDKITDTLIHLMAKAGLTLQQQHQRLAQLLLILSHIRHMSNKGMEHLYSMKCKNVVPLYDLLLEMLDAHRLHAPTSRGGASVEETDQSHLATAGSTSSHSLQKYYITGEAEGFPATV

On to `OCCN1CCN(CCCN2c3ccccc3Sc3ccc(C(F)(F)F)cc32)CC1`, for which the results for the Potency in assay [1], in [2] and in assay [3] were 26.8 µM (active), 23.9 µM (active) and 26.8 µM (active), respectively. The Potency entry in assay [4], in assay [5], in [6], in [7], in assay [8] and in assay [9] was “inactive” each time. Further, in assay [10], the Potency entry is “inactive”.

Turning to `C#C[C@]1(OC(C)=O)CC[C@H]2[C@@H]3CCC4=C[C@@H](OC(C)=O)CC[C@@H]4[C@H]3CC[C@@]21C`, the Potency entry in [1], in assay [11], in assay [3], in [4], in [12] and in [5] was “inactive” each time. Besides, the Potency entry in [13], in assay [7], in assay [8], in assay [15] and in [9] was “inactive” in each case. In addition, the values for the Potency in [2] and in assay [14] were 21.3 µM (active) and 10 µM (active), respectively.

For the compound `Clc1nnc(Cl)c2ccccc12`, the Potency entry in assay [1], in assay [11], in assay [2], in [16], in [3] and in assay [4] was “inactive” throughout. For the same compound, the Potency result in [12], in [5], in [6], in assay [7], in [8] and in assay [15] was “inactive” in each case. The Potency result in [17] and in [9] was “inactive” each time.

Regarding `Nc1nc(N)nc(-c2cc(Cl)ccc2Cl)n1`, the Potency result in assay [1], in assay [11], in assay [18], in assay [2], in [16] and in assay [3] was “inactive” throughout. The Potency result in [4], in [12], in [5], in assay [13], in assay [14] and in [7] was “inactive” throughout. Also, the Potency result in assay [8], in assay [15], in assay [17], in assay [9] and in [10] was “inactive” in each case.

`Cc1ccc(O)c(O)c1`: the Potency entry in assay [1], in [18], in assay [4], in assay [12], in assay [13] and in assay [7] was “inactive” in each case. The Potency result in [9] is “inactive”. Further, the results for the Potency in [17] and in assay [10] were 21.1 µM (active) and 5.29 µM (active), respectively.

As to `C=C(CC)C(=O)c1ccc(OCC(=O)O)c(Cl)c1Cl`, the Potency result in assay [1], in [2], in assay [16], in assay [3], in assay [4] and in assay [12] was “inactive” in each case. Further, the Potency entry in assay [5], in assay [13], in assay [6], in assay [14], in assay [7] and in [8] was “inactive” in each case. Besides, the Potency result in assay [9] was “inactive”. Also, the Potency was 60.7 µM (active) and inactive in assay [15]; 60.7 µM (active) and inactive in assay [17]; 6.68 µM (active) in assay [10].

On to `[Cl][Pt-2]([Cl])([Cl])[Cl]`, for which the Potency result in [1], in [11], in [16], in assay [3], in [4] and in [12] was “inactive” each time. Moreover, the Potency entry in [5], in assay [13], in assay [6], in [7], in assay [8] and in assay [15] was “inactive” each time. Besides, in assay [9], the Potency entry is “inactive”.

Take `Cc1cc(C(C)(C)C)c(O)c(C)c1Cn1c(=O)n(Cc2c(C)cc(C(C)(C)C)c(O)c2C)c(=O)n(Cc2c(C)cc(C(C)(C)C)c(O)c2C)c1=O`: the Potency entry in [1], in assay [11], in assay [3], in [4], in assay [12] and in assay [5] was “inactive” each time. Besides, the Potency entry in assay [13], in assay [6], in [7], in [8], in assay [9] and in assay [10] was “inactive” each time.

`O=C(O)O`: the cytotoxicity increase in [1] was -9.49% [at 6.97 µM] (inactive); in assay [11], -0.487% [at 6.97 µM] (inactive); in [12], 4.8% [at 6.97 µM] (inactive). In [18], the activity change, negative = cytotoxic is -0.68% [at 6.97 µM] (inactive). The activity change, negative = cytotoxicity was -0.471% [at 6.97 µM] (inactive) in assay [2], 1.73% [at 6.97 µM] (inactive) in assay [16] and -4.12% [at 8.39 µM] (inactive) in assay [8]. Also, the activity change in [3] was 1.05% [at 6.97 µM, stronger effect = higher value] (inactive); in assay [9], 0.72% [at 8.39 µM, stronger effect = higher value] (inactive). In addition, the values for the viability change, negative = cytotoxic in assay [13], in assay [15] and in assay [17] were 0.635% [at 8.39 µM] (inactive), 1.19% [at 8.39 µM] (inactive) and -2.57% [at 8.39 µM] (inactive), respectively. The activity change, negative = inhibition in assay [6] is -65% [at 8.39 µM] (inactive); in assay [7] it was 2.76% [at 8.39 µM] (inactive).

For the compound `CCOC(=O)NNc1ccc(N(CC)CC(C)O)nn1` (stereo not drawn), the Potency entry in [1], in [11], in assay [18], in assay [2], in assay [16] and in assay [3] was “inactive” in each case. In addition, the Potency entry in assay [12], in [5], in assay [13], in assay [6], in [7] and in [8] was “inactive” in each case. Moreover, the Potency entry in assay [15], in assay [17], in assay [9] and in [10] was “inactive” in each case. The PLD induction in assay [14] is -4.24% [at 7.66 µM] (inactive).

Turning to `Cc1ccc(O)c(N)c1`, the Potency result in assay [11], in assay [18], in [3], in assay [4], in assay [12] and in assay [5] was “inactive” throughout. In addition, the Potency entry in [13], in assay [8] and in assay [9] was “inactive” throughout. Moreover, the Potency in assay [17] was 27.3 µM (active); in [10], 8.64 µM (active).

Regarding `CCO[C@@H]1O[C@H](C(COCc2ccccc2)OCc2ccccc2)[C@H](OCc2ccccc2)[C@H]1O` (stereo partly drawn), the Potency result in assay [1], in assay [11], in [3], in [12], in assay [5] and in assay [13] was “inactive” throughout. The Potency entry in assay [14], in assay [7], in assay [8], in [15], in assay [17] and in [9] was “inactive” in each case.
